Screen size: about 140,000 compounds; about 2,100 (1.5%) were called active.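 How the source made its calls: active means viability at or under a set limit, the compound median less 4 SD (cut at about 6% in these data); inactive means the rest.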 What follows is part of a selection rich in actives, with near analogues and random picks from the rest.

A short description of the experiment: primary screen for growth suppressors in beta-catenin knockout HCT116 cells (colon tumor, human) (AID 818).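 Further: 0% = Hyamine 1622 control at 20 µM and 100% = untreated cell control.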 The following applies: CellTiter-Glo, 60 h, at 10 µM, hits give low values.
For orientation: viability means a read-out of living cells in per cent, often relative to untreated cells. As for `COc1ccc(NS(=O)(=O)c2ccc(NC(=S)NC(=O)/C=C/c3ccc(C)cc3)cc2)nn1`, the viability is 84.3% (inactive).
With `CN=C1S/C(=C\c2ccc(Sc3ccc(Cl)cc3)o2)C(=O)N1C`, the viability was 96.9% (inactive).
For `O=C(CSC(=S)N1CCOCC1)c1ccccc1`, the viability is 98.3% (inactive).
For `O=C(CCCN1C(=O)/C(=C/c2ccco2)SC1=S)Nc1ccccc1`, the viability was 25.7% (inactive).
With `Cc1ccn(CC(=O)N2N=C(C(F)F)CC2(O)C(F)F)n1` (stereo unspecified) the figure was 101% (inactive).
For `COC(=O)C(NC(=O)c1ccc(OC)cc1)(Nc1ncc(S(=O)(=O)c2ccc([N+](=O)[O-])cc2)s1)C(F)(F)F` (stereo unspecified), the viability was 77.8% (inactive).
As for `Cc1ccc(C(CC(=O)O)Nc2nc(N3CCCCC3)nc(N3CCCCC3)n2)cc1` (stereo unspecified), the viability was 97.6% (inactive).
For `O=C(/C(=C/c1cccc(Cl)c1)c1nc2ccccc2[nH]1)c1ccccc1` the value was 1.3% (active).
As for `COc1ccc(C(CCNCc2ccccc2F)c2ccc(F)cc2)cc1` (stereo unspecified), the viability was 9.17% (inactive).
For `Brc1ccc(-c2csc(N/N=C/c3ccc4c(c3)OCO4)n2)cc1` the value was 84.8% (inactive); for `COc1ccc(CC(=O)N/N=C(\C)c2ccccn2)cc1`, 3.98% (active); for `O=C(c1cccc(C(=O)N2CCN(c3ccc(F)cc3)CC2)c1)N1CCN(c2ccc(F)cc2)CC1`, 47.4% (inactive).
With `O=C(CN1C(=O)C2C3CCC(C3)C2C1=O)Oc1ccc2ccccc2c1` (stereo unspecified) the figure was 85.5% (inactive).
On to `CN(Cc1ccccc1)Cc1ccccc1F`, for which the viability is 83% (inactive).
On to `NC(=O)c1ccccc1N=Cc1ccc2ccccc2c1`, for which the viability was 35.3% (inactive).
For `CCOC(=O)c1c(C)[nH]c2c1-c1ccccc1C(=O)C2=O` the value was 1.06% (active); for `Cc1ccc(NC(=O)CN(C)Cc2ccc(F)cc2)c([N+](=O)[O-])c1`, 91.3% (inactive); for `O=C1OC(c2ccc(Cl)cc2)=N/C1=C\c1cccnc1`, 95.6% (inactive).
For `O=C(c1c(Cl)nc2sccn12)N1CCCc2ccccc21` the value was 91.5% (inactive).
For `C/C(O)=C\c1nc(=O)c2c(C)cc(C)nc2n1-c1ccccc1`, the viability is 2.41% (active).
Regarding `CC1Cc2ccccc2N1C(=O)CSc1nnc(-c2ccc(S(=O)(=O)N3CCCC3)cc2)n1C` (stereo unspecified), the viability is 81% (inactive).
On to `CCC1(C(=O)c2ccccc2)C(c2cccc([N+](=O)[O-])c2)C1(C(=O)OC)C(=O)OC` (stereo unspecified), for which the viability is 82.6% (inactive).
For `O=C(NCCOCc1ccc(Cl)cc1)c1ncn[nH]1`, the viability was 93% (inactive).
For `CCOc1ccc2nc(Cl)c(C3CC(c4ccccc4)=NN3C(=O)c3cccs3)cc2c1` (stereo unspecified), the viability was 1.68% (active).
As to `CC(=O)c1sc(NC(=O)c2cccc3ccccc23)nc1C`, the viability is 87.1% (inactive).
For `CC(=O)OC(C)C[N+](C)(C)C` (stereo unspecified) the value was 102% (inactive).
With `COc1ccc(C2=NN(C(=O)c3cccnc3)C(c3ccccc3)C2)cc1` (stereo unspecified), the viability was 100% (inactive).
With `CCNc1nc(NC(C)C)nc(N2CC(=O)N(CC(=O)OCC)C2=N)n1`, the viability is 94.3% (inactive).
For `CC(C)(C)NC(=O)C(=O)NCc1ccncc1` the value was 98.5% (inactive); for `COc1ccc(C2Nc3ccccc3C(=O)N2c2ccc(F)cc2)cc1Cn1nnc2ccccc21` (stereo unspecified), 69.3% (inactive).
Consider `CCN1CN(Cc2ccccc2)CNC1=S`, for which the viability was 94.5% (inactive).
With `O=C(NC(=S)Nc1ccc2oc(=O)ccc2c1)c1ccc(-c2cccc(Cl)c2Cl)o1` the figure was 101% (inactive); with `O=C(CCC(=O)c1cccs1)NCc1ccccc1`, 88.8% (inactive); with `Nc1nc(SCC(=O)NNc2c(Cl)cc(Cl)cc2Cl)n[nH]1`, 98.6% (inactive).
For `CCCCCC(=O)NC(=S)NNC(=O)c1ccc([N+](=O)[O-])cc1` the value was 42.3% (inactive); for `COc1ccc(NC(=O)/C(Cl)=C(/Cl)S(=O)Cc2ccc(C)cc2)cn1` (stereo unspecified), 0.98% (active).
For the molecule `CCSc1nc(C)nc2c1oc1ccccc12`, the viability was 95.4% (inactive).
For `CN(C)S(=O)(=O)c1ccc(N2CCCC2=O)c([N+](=O)[O-])c1` the value was 83% (inactive); for `CC(C)OCCCNc1ncnc2c1[nH]c1ccc(F)cc12`, 9.7% (inactive); for `CC(NC(=O)C(=O)NN=C1CCC(C(C)(C)C)CC1)c1ccccc1` (stereo unspecified), 98.5% (inactive).
As for `O=C1c2ccccc2NC(c2ccc(-c3cccc(Cl)c3)o2)N1O` (stereo unspecified), the viability is 2.84% (active).
For `CCc1ccc(NC(=O)C(C)OC(=O)/C=C/c2cccc([N+](=O)[O-])c2)cc1` (stereo unspecified) the value was 90.3% (inactive).
For `Cc1ccc(S(=O)(=O)N(Cc2ccc(Cl)cc2)c2ccccc2C(=O)NCc2cccnc2)cc1` the value was 81.5% (inactive); for `CCN(C(=O)COc1cccnc1[N+](=O)[O-])C1CCS(=O)(=O)C1` (stereo unspecified), 85.6% (inactive); for `CNC(=O)/C(C#N)=C/c1c(F)cccc1Cl`, 74.3% (inactive).
With `Cc1cccc(N2CCN(C(=O)c3ccccc3NC(=O)C3CCCCC3C(=O)O)CC2)c1` (stereo unspecified) the figure was 93.7% (inactive); with `Fc1ccc2[nH]c3c(N4CCSCC4)ncnc3c2c1`, 5.04% (active).
On to `CCOc1ncccc1C(=O)N(CC)CC(=O)Nc1ccc(NC(C)=O)cc1`, for which the viability is 104% (inactive).
`Cc1cc(NC(=O)CCC(=O)N(c2cccc(F)c2)C(C(=O)NC2CCCC2)c2ccncc2)no1` (stereo unspecified): the viability was 94.3% (inactive).
For `CCn1c(/C=C/c2ccc([N+](=O)[O-])o2)nc2ccccc2c1=O` the value was 2.56% (active); for `CCCCN1C(=O)c2ccc(C(=O)Nc3ccc(S(=O)(=O)N(C)C)cc3)cc2C1=O`, 93.3% (inactive).
With `Cc1ccc(C)c(NC(CC(=O)c2ccccc2)C(=O)OCC(=O)c2cccs2)c1` (stereo unspecified) the figure was 86.5% (inactive).
Turning to `O=C(Nc1cn(-c2ccccc2)nc1-c1ccccc1)c1ccccc1`, the viability was 82% (inactive).
As to `CCOc1ccc(C(=O)Nc2cccc(SC)c2)cc1`, the viability was 86.8% (inactive).
With `Cc1[nH]n(-c2ccccc2)c(=O)c1/C=N/NC(=O)c1ccoc1C` the figure was 3.98% (active); with `CCCCN(CC)C(=O)c1ccccc1Oc1ccccc1`, 85.8% (inactive).
With `Cc1c(Cl)cccc1NC(=O)Nc1ccc(C(=O)N2CCCC2)cc1` the figure was 70.1% (inactive); with `CCCCCCc1cc2cc(-c3nnc(-c4ccccc4)o3)c(=O)oc2cc1O`, 1.64% (active).
For `Cc1[nH]c(=O)c(C(=O)/C=C/c2ccccc2)c2c1CCCC2`, the viability was 2.53% (active).
For `O=C1CCCCC(=O)c2ccccc2N1`, the viability was 101% (inactive).
Consider `Cc1cc(Br)ccc1NC(=O)C1CCCO1` (stereo unspecified), for which the viability is 96.2% (inactive).
For the molecule `CC1CCN(c2ccc(C(=O)NCc3ccc4c(c3)OCO4)cc2[N+](=O)[O-])CC1`, the viability is 94.5% (inactive).
Consider `S=C1SCN(CCN2CCOCC2)CN1Cc1ccccc1`, for which the viability was 20.5% (inactive).
For `O=C(Nc1cccc2ccccc12)c1onc2c1CCCC2` the value was 1.26% (active); for `COc1ccc(NC(=S)NCc2cccs2)c(OC)c1`, 96% (inactive).
As to `Cc1ccc(Cl)cc1N1CCN(C(=O)c2cccc3c(=O)c(C)c(-c4ccccc4)oc23)CC1`, the viability is 1.34% (active).
For `O=C(COC(=O)c1cc([N+](=O)[O-])ccc1NCc1ccccc1)NC1CCCCC1` the value was 45.6% (inactive); for `CSCCC(NC(=O)COc1ccccc1)C(=O)Nc1ccc(C)cc1` (stereo unspecified), 99.2% (inactive); for `COc1ccc(C(C(=O)NC2CCCCC2)N(C(=O)Cc2c[nH]c3ccccc23)c2ccccc2)cc1OC` (stereo unspecified), 63.4% (inactive).
Take `COc1ccc2c(-c3ccccc3)cc(SCC(=O)N(C)C3CCS(=O)(=O)C3)nc2c1` (stereo unspecified): the viability is 81.2% (inactive).
Regarding `COc1ccc(NS(=O)(=O)c2cc(NC(=O)/C=C/c3cc(OC)c(OC)c(OC)c3)ccc2N2CCCCC2)cc1`, the viability is 89.5% (inactive).
For `COc1ccc(CCN(C(=O)COc2ccccc2)c2nc(-c3ccccc3)cs2)cc1OC` the value was 77.2% (inactive); for `N#CC1=C(N)Oc2c(sc3ccccc23)C1c1ccco1` (stereo unspecified), 3.24% (active); for `CCc1ccc(NC2Nc3cc(C)nn3S2)cc1` (stereo unspecified), 95.4% (inactive).
Take `O=C(Nc1cccc(F)c1)c1coc(=O)c(Br)c1`: the viability is 45% (inactive).
For `O=C(Nc1ccc([N+](=O)[O-])cc1)C1(c2ccccc2)CCOCC1` the value was 94.8% (inactive).
For `O=C(O)c1cnn2c(C(F)(F)F)cc(-c3ccccc3)nc12` the value was 96.5% (inactive); for `CCOc1ccc(C(=O)Nc2nccs2)cc1[N+](=O)[O-]`, 94% (inactive); for `O=C1/C(=C\c2cccnc2)CN(Cc2ccccc2)C/C1=C\c1cccnc1`, 5.51% (active).
For the molecule `C/C(=N/NC(=O)CSc1ccccn1)c1ccc([N+](=O)[O-])cc1`, the viability was 94.1% (inactive).
For the molecule `CCCN1C(=O)C(Cc2nc3ccccc3c(=O)n2-c2ccccc2)c2cc(C)ccc21` (stereo unspecified), the viability is 74.7% (inactive).
With `CSc1nc(-c2ccccc2)nc(C(Cl)Cl)n1` the figure was 3.63% (active); with `COC(=O)c1ccc(C(=O)OC)c(NC(=S)N2CCN(c3cc(Cl)ccc3C)CC2)c1`, 92.1% (inactive); with `O=C1Nc2ccccc2C12Nc1ccccc1S2` (stereo unspecified), 86.2% (inactive).
On to `Cc1cccc(N2C(=O)SC(SC(=Nc3ccccc3)Nc3ccccc3)C2=O)c1` (stereo unspecified), for which the viability is 82.6% (inactive).
`COc1ccccc1N1CCN(C(=O)C(=O)N/N=C/c2ccccc2F)CC1`: the viability is 104% (inactive).
In the case of `Cc1ccc2[nH]cc(CCNC(=O)c3ccc([N+](=O)[O-])cc3)c2c1`, the viability is 106% (inactive).
For `CCc1nnc(NC(=O)/C=C/c2ccc(C)o2)s1` the value was 97.8% (inactive); for `Cc1cc(Nc2ccccc2)n(C(=O)c2ccc(N)cc2)n1`, 85.7% (inactive).
On to `CNC(=O)c1csc(-c2ccccc2)n1`, for which the viability was 96.8% (inactive).
As to `CC(C)CCNC(=O)c1cccnc1Sc1ccccc1`, the viability was 96.4% (inactive).
For `Cc1cc(C)c2nc3nc(C)cc(C)c3c(N)c2c1` the value was 1.48% (active).
For `CCOc1ccc(Br)cc1S(=O)(=O)Nc1cccc(S(=O)(=O)N(CC)CC)c1` the value was 96.4% (inactive); for `CC(C)CC[n+]1ccn(C2=C([O-])c3ccccc3C(=O)/C2=N\S(=O)(=O)c2ccccc2)c1`, 2.01% (active).
With `COc1cccc(-n2c(SCC(=O)c3c[nH]c4ccccc34)nc3ccccc3c2=O)c1` the figure was 73.3% (inactive).
Turning to `N#C/C(=C/c1ccc(N2CCCCC2)o1)C(=O)NCCc1c[nH]c2ccccc12`, the viability was 90.2% (inactive).

Values taken from PubChem BioAssay AID818 (SRMLSC, 2007).
